The assay in a line: blood-stage malaria parasite viability loss – strain 3D7, DAPI fluorescence, 100 nL, primary screen (AID 1184).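 Further: parasites grown inside human red blood cells in medium with human serum.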 Particulars: P. falciparum 3D7 growth, 3 d, higher = more signal.
The compound `COc1cc([C@@H]2N[C@H](C(=O)O)Cc3c2[nH]c2ccccc32)cc(OC)c1OC` yielded a z-score of -0.0372.

The compound `CCN1C(C)=C(C(=O)OC)[C@@H](c2ccccc2)N2C(=O)[C@@]3(C(=O)OC)O[C@@]12[C@@H]1C(=O)CCC[C@@H]13` gave a z-score of -0.625.

For `Cc1ccc(S(=O)(=O)c2cc3oc2CC[C@@H](CO)NC(=O)N(C)Cc2cn(nn2)C[C@H](Cc2ccccc2)NC3=O)cc1`, the z-score is -0.746.

The compound `Cc1ccc(S[C@]2(C(=O)O)CC(=O)N(Cc3ccccc3)[C@@H]2c2ccc(CO)cc2)cc1` displayed a z-score of -0.254.

In turn, `C=CCC(OC(C)=O)[C@@H]1[C@@H](N(Cc2cc3ccccc3o2)C(=O)Cc2ccc(F)cc2)c2cc(OCCCO)ccc2N1C(=O)c1ccc(-c2ccccc2)cc1` (stereo partly specified) displayed a z-score of -0.0101.

In turn, `COC(=O)[C@@]1(Cc2ccc(OC)cc2)[C@H]2c3cc(C(=O)N(C)C)n(Cc4ccc(C)c(F)c4F)c3C[C@H]2CN1C(=O)c1ccccc1` displayed a z-score of -1.13.

As to `CN1C(=O)C2C=CC(C(O)c3ccc(N(C)C)cc3)N(Nc3ccc([N+](=O)[O-])cc3[N+](=O)[O-])C2C1=O` (stereo unspecified), the z-score was 0.985.

Compound `CN1C2C=C(c3ccc(CO)cc3)C(C3C(=O)N(C(N)=O)C(=O)C32)C1c1cccs1` (stereo unspecified) came in with a z-score of -1.65.

The compound `C#CCCCON=C1C[C@@H](O)[C@@H](O)[C@@H]2[C@@H]3C(=O)N(Cc4ccc5c(c4)OCO5)C(=O)[C@@H]3CC[C@H]12` showed a z-score of 0.594.

`C=C(COC)/C(=C/C[C@@H](OC(=O)c1ccncc1)c1ccc(OCCO)cc1)c1cc(C(=O)OC)ccc1OC` returned a z-score of -2.98.

As for `CO[C@H]1COC(=O)[C@H](CCSC)NC(=O)CC=C[C@@H](C)COC(=O)[C@@H](OCc2ccccc2)C=C[C@@H]1C`, the z-score is -0.115.

Consider `CN(C)CCCC[C@@H]1NC(=O)[C@@H]2C[C@H](C(=O)O)[C@H](c3ccc(O)cc3)N2C1=O`, for which the z-score is -1.35.

Take `O=[N+]([O-])c1ccc(C[n+]2ccc3ccc(O)cc3c2)o1`: the z-score is 0.87.

The compound `COCCOC(=O)N1C(=O)[C@@]2(c3cc(C#CCNC(N)=O)ccc31)[C@H](c1ccc(OCCO)cc1)N1[C@H](c3ccccc3)[C@H](c3ccccc3)OC(=O)[C@H]1[C@@H]2C(=O)N1CCCCCCC1` had a z-score of -2.1.

For the compound `CO[C@@H]1COC(=O)CC=C[C@H](C)COC(=O)[C@H](Cc2ccccc2)NC(=O)CC=C[C@H]1C`, the z-score is 0.684.

Consider `CC(C)=C1C(=O)C(c2ccccc2)=C2CN3C(=O)N(CCc4ccccc4)C(=O)[C@]3(Cc3ccccc3)[C@H]21`, for which the z-score was -0.774.

In the case of `COCCCNC(=O)[C@@]1(Sc2ccc(C)cc2)CC(=O)N(Cc2cc(C(F)(F)F)cc(C(F)(F)F)c2)[C@@H]1c1ccc(CO)cc1I`, the z-score is -0.709.

The compound `COc1ccc([Si](C)(C)[C@H]2[C@H](CC(=O)N3Cc4ccccc4C[C@H]3CO)O[C@@]3(C(=O)N(Cc4cccc(N5CCOC5=O)c4)c4ccccc43)[C@@H]2C)cc1` gave a z-score of -1.55.

In turn, `CO[C@@H]1COC(=O)[C@@H]2CCCN2C(=O)CC=C[C@@H](C)[C@H](OC)COC(=O)[C@@H]2CCCN2C(=O)CC=C[C@H]1C` returned a z-score of 0.583.

`CO[C@H]1O[C@H](CO)[C@@H](OC(=O)CCc2ccccc2)[C@@H]2OC(=O)[C@H](Cc3cccc(Br)c3)C/C=C/C[C@@H](Cc3cccc(Br)c3)C(=O)O[C@@H]12` came in with a z-score of -1.84.

`CO[C@H]1COC(=O)CC=C[C@H](C)[C@@H](OC)COC(=O)[C@H](Cc2ccccc2)NC(=O)CC=C[C@@H]1C` returned a z-score of 0.0429.

As for `CCCC=C(CCC)[C@@H](NC(=O)c1ccccc1)c1ccccc1`, the z-score was -0.639.

In the case of `COc1ccc(-c2ccccc2[C@@H]2N[C@H](C(=O)O)CC[C@H]2C)cc1`, the z-score is -0.907.

Regarding `CO[C@@H]1COC(=O)CC=C[C@@H](C)[C@H](OC)COC(=O)CC=C[C@H]1C`, the z-score was determined as 0.674.

For the compound `Cc1ccc(S[C@]2(C(=O)NCCCN(C)C)CC(=O)N(C3CCCCC3)[C@@H]2c2ccc(CO)cc2I)cc1`, the z-score was -1.65.

`COCCOC(=O)N1C(=O)[C@@]2(c3cc(C#CCCO)ccc31)[C@H](c1ccc(OCCO)cc1)N1[C@H](c3ccccc3)[C@H](c3ccccc3)OC(=O)[C@H]1[C@@H]2C(=O)NC[C@H](O)c1ccccc1` came in with a z-score of -2.1.

As to `COCCOC(=O)N1C(=O)[C@@]2(c3cc(C#CCC(C(=O)OC)C(=O)OC)ccc31)[C@H](c1ccccc1OCCO)N1[C@H](c3ccccc3)[C@H](c3ccccc3)OC(=O)[C@H]1[C@@H]2C(=O)N1CCCCCCC1`, the z-score is -1.97.

In turn, `O=C(CS)NCCCCCNC(=O)[C@H]1C[C@H]2C(=O)N3CCC[C@H]3C(=O)N2[C@H]1c1ccc(O)cc1` showed a z-score of -0.0463.

`CCOC(=O)C[C@H]1[C@H](OC(=O)c2cc3ccccc3oc2=O)[C@@H](NC(=O)C2CCCCC2)c2cc(OCCCO)ccc2N1C(=O)c1ccc2ccccc2n1` registered a z-score of -0.292.

Turning to `C[C@@H]1CC[C@H]2C(=O)N3CCC[C@H]3C(=O)N2[C@H]1c1ccc(Br)cc1`, the z-score was determined as 0.371.

Compound `O=C1C[C@@](C(=O)NC2CC2)(c2ccc([N+](=O)[O-])cc2)[C@@H](c2ccc(CO)cc2I)N1CC12CC3CC(CC(C3)C1)C2` showed a z-score of -1.29.

Take `CCC#CCN(Cc1ccccc1Br)[C@H](/C=C/c1ccccc1)[C@@H](O)Cc1ccccc1`: the z-score is -0.609.

Turning to `CC(C)(C)OC(=O)CC[C@]1(C(=O)N2CCCCC2)N=C(c2ccc(OCCCO)cc2)O[C@H]1c1ccccc1`, the z-score was -2.31.

`C[C@@H]1CC[C@H]2C(=O)N3[C@@H](CC[C@@H](C)[C@@H]3c3cccc(N4CCOCC4)c3)C(=O)N2[C@H]1c1cccc(N2CCOCC2)c1` registered a z-score of -0.529.

In the case of `C=C(/C(=C/C[C@@H](OC(=O)c1ccncc1)c1ccc(CO)o1)c1cnc2ccccc2c1)C(C)C`, the z-score was -0.599.

For `C[C@@H]1NC(=O)CC=C[C@@H](C)[C@@H]2C=C[C@H](O)[C@@H](COC(=O)[C@H](C)NC(=O)CC=C[C@@H](C)[C@@H]3C=C[C@H](O)[C@@H](COC1=O)O3)O2`, the z-score was -1.47.

The values above are taken from PubChem BioAssay.
